Screening data as filed in PubChem.
IMPase Li inh = qHTS Assay for Identifying the Cell-Membrane Permeable IMPase Inhibitors: Potentiation with Lithium. Potency, µM (series often up to 59.4 µM), for inactives: at the top dose activity, negative = IMPase inhibition, hits mostly inhibitors. CHO-M1 cells, IP1 TR-FRET (IP-One), carbachol + lithium. AID 1457, 2008. 0.35% of 210,000 active;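 further: IP1 builds up when IMPase is blocked and the TR-FRET signal falls; potency means the concentration at half of the fitted maximal effect; plate controls were basal vehicle for no effect and high inhibitor control for full effect; nearly all actives have a fitted effect of over 50% in size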
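Concentration–response in CHO-M1 cells, lithium-potentiated; 30 min at 37C. IP1 detected by competitive TR-FRET after 10 min lysis at RT. Hill-fitted AC50.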
TRPV1 potentiator = HTS Assay for Compounds that Act as Potentiators of the Vanilloid Receptor 1; TRPV1-expressing cells, Fluo-8 calcium influx, capsaicin EC20 potentiation; potentiation, % at 8.33 µM; 0.02% of 320,000 active; AID 540277, 2011; in the data active means potentiation above about 80%; inconclusive means between about 30% and that limit; further: 0% is about no effect
Target sequence (Q8NER1 whole entry, looked up): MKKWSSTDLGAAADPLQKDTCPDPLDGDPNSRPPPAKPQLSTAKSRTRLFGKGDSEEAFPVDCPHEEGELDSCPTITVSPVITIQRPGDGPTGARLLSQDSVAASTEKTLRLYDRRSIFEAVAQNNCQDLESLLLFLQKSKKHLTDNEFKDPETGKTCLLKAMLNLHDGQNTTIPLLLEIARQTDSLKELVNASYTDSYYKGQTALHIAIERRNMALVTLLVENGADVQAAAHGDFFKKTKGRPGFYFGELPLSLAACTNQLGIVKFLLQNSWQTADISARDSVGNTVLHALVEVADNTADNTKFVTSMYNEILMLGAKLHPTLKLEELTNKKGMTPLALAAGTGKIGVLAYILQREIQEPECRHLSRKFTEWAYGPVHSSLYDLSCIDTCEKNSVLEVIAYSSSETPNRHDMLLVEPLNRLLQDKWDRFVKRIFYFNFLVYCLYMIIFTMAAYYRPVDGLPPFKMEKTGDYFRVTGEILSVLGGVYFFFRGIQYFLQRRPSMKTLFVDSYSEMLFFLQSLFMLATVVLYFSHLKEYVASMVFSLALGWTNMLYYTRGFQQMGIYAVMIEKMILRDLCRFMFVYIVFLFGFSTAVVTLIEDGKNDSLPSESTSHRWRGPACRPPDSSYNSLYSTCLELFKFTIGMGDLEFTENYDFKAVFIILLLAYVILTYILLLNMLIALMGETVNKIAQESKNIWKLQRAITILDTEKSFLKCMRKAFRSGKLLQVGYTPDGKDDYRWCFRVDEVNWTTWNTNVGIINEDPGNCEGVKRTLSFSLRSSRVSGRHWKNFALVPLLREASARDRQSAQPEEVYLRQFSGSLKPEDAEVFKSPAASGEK
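Fluo-8 calcium influx in TRPV1-expressing cells, kinetic read (ex 480/em 520 nm). Compound added and read 3 min for agonist activity, followed by capsaicin at EC20 final and 2 min further read for enhancement.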
TRPV1 ag = HTS Assay for Compounds that Act as Agonists of the Vanilloid Receptor 1; TRPV1-expressing cells, Fluo-8 calcium influx, agonist mode; Transient receptor potential cation channel subfamily V member 1 (Homo sapiens), Q8NER1; activation, % at 8.33 µM; AID 540275, 2011; 0.19% of 320,000 active; in the data active means activation above about 80%; inconclusive means between about 30% and that limit; further: 0% is about no effect
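TRPV1-expressing cells were cultured overnight at 35.5C and loaded with Fluo-8 calcium dye for 40 to 90 min at room temperature. After a 10 s baseline, compound was added and calcium influx was read kinetically for 3 min (ex 480/em 520 nm).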
AT treatment = qHTS Assay for Identifying a Potential Treatment of Ataxia-Telangiectasia; F2112 A-T fibroblasts, KAP-1 phosphorylation AlphaLISA; neocarzinostatin DNA damage 30 min before lysis; Potency, µM (top dose mostly 57.5 µM), inactives show at the highest dose activation, most hits filed as activators; 0.19% of 320,000 active; further: potency means the concentration at half of the fitted maximal effect; % of control where 0% means no effect; nearly all actives have a fitted effect of over 45% in size
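ATM-like activity read as KAP-1 phosphorylation via AlphaLISA donor/acceptor antibody pairs after lysis and 6 hr at 25C. Cells were ATM-null patient fibroblasts (F2112, hTERT), dosed 60 min, then exposed to the DSB inducer NCS for 30 min.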
* hit, by the source's call; ? = inconclusive; nt = no result shown; ! = not confirmed by another sample; [ ] = dose if it differs, or a comment. The list is not random: actives were taken first. Their share in the collection is about 0.55%. Unless noted, the call rests on the fitted dose curve; in most records, active means well fitted curve in the direction sought with a large enough effect; inconclusive means small, poorly fitted or top-dose-only effect, or another doubt; inactive means no such curve, though single readings can be large; an effect the other way counts as inactive or inconclusive.

SMILES | IMPase Li inh | TRPV1 potentiator | TRPV1 ag | AT treatment
CCN(CC)C[C@@H](O)c1ccc2ccc3ccccc3c2c1 | 5% | nt | nt | nt
COc1ccc(N(CCC#N)C(=O)/C(C#N)=C\c2cccs2)cc1 | nt | 27 | 3 | 3.2µM*
CCc1ccc(OCC(=O)Nc2ccncc2)cc1 | nt | 1 | ? | 0%
CCc1ccc(NC(=O)Nc2ccc3c(c2)N(C)C(=O)CS3)cc1 | 14%[38.3 µM] | -7 | 88* | 13%
Cc1cccc2cc(C#N)c(N3CCN(C)CC3)nc12 | nt | -11 | 7 | 14%
O=C(CCCOc1ccc(Cl)cc1Cl)Nc1ccncc1 | 22%[38.3 µM] | -1 | 80* | nt
C[C@@]12CC[C@@H]3[C@@H](CC[C@H]4C[C@@H](O)CC[C@]43C)[C@H]1CC[C@@H]2c1cc(C(F)(F)F)n[nH]1 | -5% | nt | nt | nt
C/C(=N/O)[C@@H]1C[C@H](CC(=O)O)C1(C)C | -12% | nt | nt | nt
O=S(=O)(c1ccccc1)N1CCN(c2nc3ccccc3s2)CC1 | 11µM* | 10 | 2 | 8%
CC(=O)N1CCN(c2nc(CC(C)C)c3c(c2C#N)CCC3)CC1 | 0%[38.3 µM] | 21 | 93* | 5%
OCCCNc1nc(-c2ccccc2)c2cc(Br)ccc2n1 | nt | -23 | ? | 40µM*
CCOC(=O)CSc1nnc(-c2ccccc2NC(=O)c2ccccc2)o1 | 11µM* | -16 | 18 | -9%
Nc1ncnc2c([C@@H]3O[C@@H](CO)[C@H](O)[C@@H]3O)nsc12 | 6% | nt | nt | nt
COc1cc2ccc(=O)oc2cc1O | 10µM*! | -17 | 13 | 10%
O=C(C1=C(O)C(=O)N(CC2CCCO2)C1c1ccccc1)c1ccco1 (centres undefined) | nt | -3 | 0 | 6%
O=c1oc2ccccc2c(O)c1/C=N/c1nc(-c2ccc(O)c(O)c2)cs1 | -15% | nt | nt | nt
CCn1c(C)c(C(=O)O)c2cc(OC)c3ccccc3c21 | nt | -6 | 9 | 10µM*
S=c1[nH]nc(C2CCCCC2)n1/N=C/c1ccc(Br)cc1 | nt | -6 | 16 | 13µM*
CCn1cc(Cl)c(C(=O)Nc2nc3ccccc3n2CCN2CCCCC2)n1 | 4%[38.3 µM] | nt | nt | 13µM*
CN1CCN(Cc2c(O)c(Cl)cc3c(-c4ccccc4)cc(=O)oc23)CC1 | -16%[38.3 µM] | -8 | 0 | 8%
O=C(NC(CC1CCCCC1)C(=O)O)c1ccccc1 (centres undefined) | nt | 3 | -9 | 25µM*
COc1ccccc1C(=O)Nc1nc2ccc(S(C)(=O)=O)cc2s1 | 10µM* | -2 | 26 | 2%
Cc1ccccc1OCC(=O)Nc1sc(C(=O)Nc2cccc(C)c2C)c(C)c1C#N | 1µM* | 25 | -13 | 5%
CC(C)Cc1nc(N2CCN(C(=O)C(C)C)CC2)c(C#N)c2c1CCC2 | 12%[38.3 µM] | 0 | -1 | 4%
CC(=O)Nc1ccc(C(=O)N/N=C/C2CC3C=CC2C3)cc1 (centres undefined) | 0% | 5 | 3 | 6%
SMILES | IMPase Li inh | TRPV1 potentiator | TRPV1 ag | AT treatment
CC(C)n1c2ccccc2c2nnc(SCC(=O)Nc3ccccc3C(=O)O)nc21 | 7.9µM* | -21 | 1 | 4%
c1ccc(Nc2ncnc3c2oc2ccccc23)cc1 | -18%[38.3 µM] | -5 | 81* | nt
CCC(=O)c1cc(F)c(N2CCN(C(=O)Cc3ccccc3)CC2)cc1C | 9% | -8 | 91* | -17%
FC(F)(F)c1nnc2c(Sc3ccccc3)nc3ccccc3n12 | -24% | -5 | 3 | 1%
CCOC(=O)c1ccc(Nc2ncnc3c2cnn3C)cc1 | nt | 2 | 83* | -5%
Cc1cc(C(=O)OCC(=O)c2ccc(Br)s2)no1 | 6.3µM* | -1 | 4 | -18%
COc1cc(C#Cc2c(-c3cncn3C)n(C)c3ccc(-c4cc(OC)c(OC)c(OC)c4)cc23)cc(OC)c1 | nt | nt | nt | 10%
CC(O)[C@H]1CNC(=O)C(=O)N1CC1(c2ccccc2)CC1 (some centres undefined) | nt | 1 | -2 | 8.9µM*
CCc1ccc(S(=O)(=O)c2nnn3c2nc(NCCNC(C)=O)c2ccccc23)cc1 | -10% | ? | -2 | -4%
O=S(=O)(c1cccc(C(F)(F)F)c1)N1c2ccccc2-n2cccc2[C@H]1c1cccnc1 | 14% | nt | nt | nt
CC(=O)c1cccc(NC(=O)/C=C/c2ccc([N+](=O)[O-])s2)c1 | 7% | -18 | 84* | 0%
CCNC(=S)N1CCN(c2nc(CC)nc3sc4c(c23)CCCC4)CC1 | nt | 5 | 83* | -1%
Nc1c(Cl)cc(Cl)cc1Cl | -15% | nt | nt | nt
NCCNC(=S)S | -1% | nt | nt | nt
CCc1ccccc1 | -4% | nt | nt | nt
CC(=O)OC(C(=O)c1ccccc1)c1ccccc1 (centres undefined) | 9% | nt | nt | nt
COc1ccc(NC(=O)N2CCc3nc(COc4ccccc4)c4c(c3C2)CO[C@@H](C)C4)cc1 | -12% | nt | nt | nt
CC(=O)c1ccc(NC(=O)c2ccccc2Sc2ncnc3sc(C)c(C)c23)cc1 | 12% | 8 | 12 | -2%
CC(C)C(NC(=O)c1ccccc1NC(=O)C(C)(C)C)C(=O)N1CCOCC1 (centres undefined) | nt | nt | nt | 6%
COc1ccc2c(CC(=O)N[C@@H](Cc3ccccc3)C(=O)O)cc(=O)oc2c1 | nt | -8 | 1 | -3%
CN(Cc1ccccc1F)C(=O)c1ccc(Oc2ccccc2)cc1 | nt | -8 | 25 | 14µM*
COC(=O)c1ccccc1S(=O)(=O)N1CCc2nc(-c3ccc(OC)cc3C)c3c(c2C1)CO[C@@H](c1ccccc1)C3 | 4% | nt | nt | nt
O=c1cc(-c2ccc3c(c2)OCCO3)oc2ccc(Cl)cc12 | 10µM* | -8 | 9 | -2%
O=C(NCc1nc2ccccc2[nH]1)C1=C[C@H](c2ccccc2)C[C@H](OCCCCO)O1 | nt | -36 | -5 | 40µM*
O=S(=O)(O)C(c1ccccc1)[C@@H](O)c1ccccc1 (some centres undefined) | -4% | nt | nt | nt
SMILES | IMPase Li inh | TRPV1 potentiator | TRPV1 ag | AT treatment
CS(=O)(=O)c1[nH]nc(-c2cccc(Cl)c2)c1C#N | nt | 12 | 1 | 40µM*
COc1cccc(CCNC(=O)CCc2nnc(-c3cc(C)oc3C)o2)c1 | nt | 101* | 3 | 1%
O=C1C(C=Nc2ccccc2O)=C(O)c2ccccc21 | 1%[38.3 µM] | 3 | -4 | 3%
CC(C)(C)CC(C)(C)c1cc(O)c(O)c(CN2CCCCC2)c1 | -7% | nt | nt | nt
O=C(O)c1cc(O)c2c(c1)[C@H]([C@H]1c3cc(C(=O)O)cc(O)c3C(=O)c3c(O[C@@H]4OC(CO)C(O)C(O)C4O)cccc31)c1cccc(O[C@@H]3OC(CO)C(O)C(O)C3O)c1C2=O (some centres undefined) | 4% | nt | nt | nt
O=c1c(-c2cc(F)cc(F)c2)nc2cnc(N3CCOCC3)nc2n1C1CC1 | 8.9µM* | nt | nt | nt
CCN1/C(=C/C=C/c2sc3ccccc3[n+]2CC)Sc2ccccc21 | nt | 11 | -4 | 10%
C=CC1=C2C=C(C3CC3)N(Cc3ccccc3)C=C2C(=O)C(C)(OC(=O)c2ccco2)C1=O (centres undefined) | 2% | nt | nt | nt
